# In the library only some 2.5% were active in any assay of this set; here they are far more common.
# Pol kappa inh: inhibitors of human DNA polymerase kappa. purified Pol kappa, fluorescent DNA synthesis assay, 10 min. Potency, µM (titrated, usually from 107 µM), for the others: at the highest dose activity, negative = inhibition, hits mostly inhibitors. hit rate 0.53% among 400,000; further: on the % scale 0 is the no-effect control and ±100 the full control effect
# Target sequence (Q9UBT6 whole entry, looked up): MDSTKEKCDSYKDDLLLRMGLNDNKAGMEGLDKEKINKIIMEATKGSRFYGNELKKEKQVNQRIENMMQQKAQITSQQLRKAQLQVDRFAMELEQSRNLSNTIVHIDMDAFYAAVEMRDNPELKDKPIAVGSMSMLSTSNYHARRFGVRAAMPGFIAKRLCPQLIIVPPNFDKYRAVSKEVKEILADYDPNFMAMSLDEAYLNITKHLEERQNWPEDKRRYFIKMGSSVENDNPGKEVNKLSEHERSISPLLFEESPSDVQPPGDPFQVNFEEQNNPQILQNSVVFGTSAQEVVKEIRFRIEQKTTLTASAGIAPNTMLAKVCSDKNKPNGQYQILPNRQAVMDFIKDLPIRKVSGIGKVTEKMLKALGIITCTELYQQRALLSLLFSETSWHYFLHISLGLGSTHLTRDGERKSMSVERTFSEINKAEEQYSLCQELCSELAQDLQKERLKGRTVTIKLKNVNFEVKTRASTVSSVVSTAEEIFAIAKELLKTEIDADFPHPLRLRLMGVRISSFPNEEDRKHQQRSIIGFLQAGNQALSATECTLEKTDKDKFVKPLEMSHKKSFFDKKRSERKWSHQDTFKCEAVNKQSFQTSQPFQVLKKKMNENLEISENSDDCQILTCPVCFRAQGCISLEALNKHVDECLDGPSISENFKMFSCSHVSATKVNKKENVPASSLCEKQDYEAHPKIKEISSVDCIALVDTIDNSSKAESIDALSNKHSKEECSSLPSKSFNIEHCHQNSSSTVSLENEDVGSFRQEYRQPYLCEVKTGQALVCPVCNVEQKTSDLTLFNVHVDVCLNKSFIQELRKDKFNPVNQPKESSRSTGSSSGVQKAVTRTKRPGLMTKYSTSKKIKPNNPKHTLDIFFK
#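 Kinetic fluorescence readout at 0 and 10 min followed reaction start with substrate at 50 nM final. Beforehand, enzyme (10 nM Pol kappa) stood 15 min with compound at room temperature; buffer-only wells were negative controls.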
# POLH inh: blocks human DNA polymerase eta activity | Q9Y253 | recombinant Pol eta, fluorescent DNA replication assay | Potency, µM (highest dose often 114 µM), for inactives: top-dose activity change, negative = inhibition, hits mostly inhibitors | hit rate 1.2% among 390,000; further: on the % scale 0 is the no-effect control and ±100 the full control effect
#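 Pol eta (10 nM) was preincubated with compounds for 15 min at room temperature, after which fluorescent replication substrate (50 nM final) was added to start the reaction. Fluorescence was read kinetically at 0 and 10 min.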
# APE1 inh: blocks human APE1 abasic DNA cleavage; recombinant APE1, TAMRA/BHQ-2 abasic DNA cleavage fluorescence; Potency, µM (highest dose often 65.8 µM), inactives show top-dose activity change, negative = inhibition, hits mostly inhibitors; hit rate 0.35% among 350,000; AID 2517;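 further: plate controls were vehicle for no effect and reference inhibitor for full effect; nearly all actives have a fitted effect of over 55% in size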
#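 Compound pre-exposure to 0.75 nM APE1, 15 min at ambient temperature. Reaction initiated with 50 nM TAMRA/BHQ-2 THF substrate, read immediately in kinetic mode, 525 nm excitation, 598 nm emission.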
# L3MBTL1 block: L3MBTL1 (human) inhibition; Q9Y468; AlphaScreen L3MBTL1–H3K9me1 peptide binding; Potency, µM (series often up to 57.1 µM), for inactives: at the highest dose activity, negative = inhibition, hits mostly inhibitors; hit rate 0.66% among 230,000; AID 485360; further: on the % scale 0 is the no-effect control and ±100 the full control effect; nearly all actives have a fitted effect of over 60% in size
#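 AlphaScreen assay: L3MBTL1 (50 nM final) was preincubated 30 min at room temperature with biotinylated H3(1-15)K9me1 peptide (75 nM final), then 30 min with library compounds; streptavidin donor and nickel chelate acceptor beads (10 ug/mL final) added, 30 min dark.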
# POLI inh: inhibitors of human DNA polymerase iota | Pol iota fluorescent replication assay, 10 min | Potency, µM (top dose mostly 115 µM), for inactives: at the top dose activity, negative = inhibition, actives largely listed as inhibitors | hit rate 1% among 390,000 | Q9UNA4 | AID 588590
#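 Fluorescent replication assay read twice, at 0 min and 10 min after adding 50 nM (final) substrate. Enzyme (10 nM) and compounds were first incubated 15 min at room temperature; enzyme-free buffer wells were negative controls.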
# POLB inh: blocks human DNA polymerase beta activity | Pol beta primer extension/strand displacement, fluorescence kinetic | P06746 | hit rate 1.3% among 340,000 | AID 485314 | Potency, µM (series often up to 114 µM), for the others: at the top dose activity change, negative = inhibition, most hits filed as inhibitors; further: on the % scale 0 is the no-effect control and ±100 the full control effect
#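 Pol beta (10 nM) and compounds were preincubated 15 min at room temperature, then 50 nM substrate (final) started primer extension/strand displacement. Reads were taken at 0 and 10 min; concentration-response data were fitted to a four-parameter Hill equation.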
# * marks the source's active call; other numbers are inactive results; u = inconclusive; x = not tested or not shown; ! = not confirmed by another sample; [ ] = remark or other dose. The call rests on the fitted dose curve; in most records, active means well fitted curve in the direction sought with a large enough effect; inconclusive means small, poorly fitted or top-dose-only effect, or another doubt; inactive means no such curve, though single readings can be large; an effect the other way counts as inactive or inconclusive. Potency means the concentration at half of the fitted maximal effect.
SMILES,Pol kappa inh,POLH inh,APE1 inh,L3MBTL1 block,POLI inh,POLB inh
CN(C)c1ccc(CNC(=O)c2ccc3nc(Cc4ccccc4)oc3c2)cc1,-12%[60.1 µM],-11%,x,x,28µM*,0%
Cc1cc2c(c(=O)o1)C1(C(=O)N(CC(=O)O)c3ccccc31)C(C#N)=C(N)O2 (stereo not drawn),u,20µM*,8%,u,u,u
Cc1cc(C(=O)N/N=C/c2cc([N+](=O)[O-])ccc2O)c2ccccc2n1,1%,-7%,15%,18µM*,8%,51%
COc1ccc(C(=O)NCCc2sc(-c3ccc(Cl)cc3)nc2C)c(OC)c1,-2%[60.1 µM],-22%,x,x,10%,-6%
O=c1c(-c2cccs2)nc2cnc(N3CCNCC3)nc2n1Cc1cccs1,32µM*,x,u,x,x,x
CCCNS(=O)(=O)c1ccc(NC(=O)Cc2cccs2)cc1,-2%,-5%,0%,-2%,16%,-29%
CC(=O)Oc1ccc2nonc2c1OC(C)=O,3.2µM*,x,x,x,3.5µM*,x
COc1cccc(CNC(=O)C2CCN(c3ncnc4c3nc3n4CCCCC3)CC2)c1,-21%,-3%,u,x,u,100µM*!
Cc1cc(O)c(C=O)c(O)c1C(=O)O,-14%[60.1 µM],x,-1%,x,x,x
O=C(O)CCc1ccc(-c2ccc(Br)cc2)o1,u,-3%,1%,-2%,40µM*,28%
CSCC(=O)N1CCC(n2nccc2NC(=O)c2ccc3c(c2)OCO3)CC1,79µM*,-19%,23%,x,u,11%
Cc1cccc(/C=C/c2cccs2)n1,-15%,x,x,x,1%,x
Cc1ccc(S(=O)(=O)Nc2ccc3c(c2)C(=O)N([C@H](C)CO)C[C@H](C)[C@@H](CN(C)Cc2ccccc2)O3)cc1,-2%,-19%,-5%,1%,17%,x
Cc1c(C)c2c(c(C)c1OC(=O)c1cccnc1)CC[C@@](C)(CCC[C@H](C)CCC[C@H](C)CCCC(C)C)O2,13%[60.1 µM],x,u,x,x,x
COc1ccc(NS(=O)(=O)c2ccc(C)c(C(=O)O)c2)cc1,-10%,79µM*,-13%,-24%,u,45µM*
CCOc1ccc(CNC(=O)c2cc3c(=O)n(Cc4cccs4)ccc3nc2C)cc1,12%,16%,x,x,u,13µM*
O=S(=O)(Nc1nc2ccccc2nc1Nc1cccc(S(=O)(=O)N2CCCCC2)c1)c1ccccc1,-16%,89µM*,-6%,3%,u,u
NC[C@@H]1CC[C@@H](N)[C@@H](O[C@H]2[C@H](O)[C@@H](O[C@H]3O[C@H](CO)[C@@H](O)[C@H](N)[C@H]3O)[C@H](N)C[C@@H]2N)O1,x,x,1%,x,x,x
Cc1cc(/C=C2/C(=N)N3C(=NC2=O)SN=C3S(C)(=O)=O)c(C)n1-c1ccc(F)cc1,u,u,-7%,x,-7%,-13%
COc1cccc(C2=Nn3c(nnc3-c3ccccc3C)SC2)c1,x,x,12%,x,x,x
Cc1nc2c(C(=O)NCCC(C)C)c[nH]n2c(=O)c1Cc1ccccc1F,-12%,-3%,0%,2%,u,71µM*
Cc1cccc(Cn2cnc3c(cnn3C(C)(C)C)c2=O)c1,12%,x,-4%,x,6%,x
CCCC(C(=O)Nc1ccc2c(C)cc(=O)oc2c1)c1ccccc1 (stereo not drawn),-13%,-3%,8%,x,18%,9%
COc1ccccc1CNC(=O)c1cc2c(=O)n(Cc3cccs3)ccc2nc1C,-25%,-4%,x,x,9%,1%
CCCCCCSc1nc(O)c(C2OC(=O)c3c2ccc(OC)c3OC)c(=O)n1-c1ccccc1 (stereo not drawn),-27%,18µM*,3%,x,u,-20%
SMILES,Pol kappa inh,POLH inh,APE1 inh,L3MBTL1 block,POLI inh,POLB inh
COc1cc(-c2nn3c(-c4ccco4)nnc3s2)cc(OC)c1OC,x,x,-10%,-3%,x,15%
COc1cc(-c2noc(-c3ccc(N(C)C)c([N+](=O)[O-])c3)n2)cc(OC)c1OC,-10%,-18%,x,x,u,28µM*
O=C1c2c(O)cc(O)cc2O[C@H](c2ccc(O)c(O)c2)[C@H]1O,u,4%,u,x,79µM*,3.2µM*
CN(Cc1ccco1)Cc1ccc(O)c2ncccc12,-2%,-7%,16%,11µM*!,-10%,x
COc1ccc(NS(=O)(=O)c2ccc(NC(=S)NC(=O)/C=C/c3ccccc3)cc2)nn1,-16%,79µM*,0%,-2%,u,11%
CC1(C#CC[N+]2(C)CCCCC2)CCC2C(O1)c1ccccc1OC2(C)C (stereo not drawn),5%,-10%,5%,x,40µM*,0%
CCOc1ccc(C(=O)Nc2ccc3nc(Nc4cccc(C(F)(F)F)c4)cc(C)c3c2)cc1OCC,-9%,-27%,x,x,25%,-23%
Cc1cc2sc3ccccc3c(=O)c2c(C)c1O,-12%,-17%,-2%,-12%,u,50µM*
Cc1ccc(C(C[N+](=O)[O-])c2c(C)[nH]n(-c3ccccc3)c2=O)cc1 (stereo not drawn),2%,-9%,u,-22%,1.1µM*,28%
CCNc1ccccc(C(=O)/C=C/c2ccc3c(c2)OCO3)c1=O,25µM*,10µM*,-9%,x,u,56µM*
Cc1ccc(C(=O)NCc2ccco2)o1,u,u,16%,x,u,u
COc1cccc2c1C(=O)c1c(O)c3c(c(O)c1C2=O)C[C@](O)(C(=O)CO)C[C@@H]3O[C@H]1C[C@H](N)[C@@H](O)[C@H](C)O1,-2%[60.1 µM],x,x,x,x,x
CSc1cccc(NC(=O)/C=C/c2ccco2)c1,u,79µM*,-3%,x,u,32µM*
O=C(COc1ccc2ccccc2c1)NNC(=O)c1ccc([N+](=O)[O-])cc1,-20%,79µM*,0%,-23%,u,8.9µM*
COc1ccccc1N(C)C,-9%,x,x,x,-3%,x
CN(C)c1ccc(/C=C/c2ccc3cc(N)ccc3n2)cc1,-15%,x,x,x,u,x
CN[C@@H]1[C@@H](O[C@H]2O[C@H](CO)[C@@H](N)[C@H](O)[C@H]2O)O[C@H]2C[C@@H](N)[C@@H](O[C@H]3[C@H](O)[C@@H](O)[C@H](N)C[C@@H]3N)O[C@@H]2[C@@H]1O,x,x,2%[21 µM],x,x,x
Cc1ccc(C(=O)N/N=C2\CCc3ccccc32)c(C)c1,-3%,-1%,1%,-8%,22%,0.16µM*
C[C@@H]1[C@H](c2ccccc2)OCCS(=O)(=O)N1Cc1ccc(Cl)cc1,-16%,x,x,x,1%,x
NC(=S)NNc1cccc2cccnc12,-16%,2%,7%,u,11µM*,-11%
Cc1cccn2c(=O)c3cc(C(=O)NCc4ccco4)c(=N)n(C4CCCCC4)c3nc12,-1%,-23%,17µM*,x,71%,1%
CCN(CC)c1ccc2cc(-c3nc4ccccc4[nH]3)c(=O)oc2c1,-4%,u,-2%,6%,29%,u

# Bioassay records (PubChem)
